Screens as filed in PubChem.
pAkt inh = inhibitors of Akt phosphorylation | Neuro2A IGF-stimulated pAkt S473 HTRF, 20 min; active compounds read low | activity change, % for hits at 50 µM | 360,000 compounds, 0.32% hits; in the data active = activity change below about -80%; inconclusive = mostly about -51% to -80%; note: % is set by controls: 0 for no effect and ±100 for the full control effect
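Neuro2A cells (4,500/well, DMEM with 0.5% FBS) were treated with compound at a single 50 µM final concentration, stimulated with 6 nM IGF for 20 min at 37 °C, and lysed. Phospho-Akt Ser473 was read by HTRF as 665/615 ratio ×10^4.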
TDP-43 yeast inh = inhibitors of TDP-43 toxicity in yeast; 410,000 compounds, 1.8% hits; TDP-43 expressing yeast growth rescue, BacTiter-Glo, 24 h; AID 652104; Potency, µM (highest dose often 46.1 µM), without a hit: at the top dose growth rescue (activation), hits mostly activators; note: potency is the fitted concentration of half-maximal effect; % of control where 0% means no effect; nearly all actives have a fitted effect of over 50% in size
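In this qHTS, compounds that restore growth of yeast expressing TDP-43 appear as activators. Cells (OD600=0.02, galactose medium, raffinose-pregrown) are incubated with compound 24 hr at 30 deg C and growth is quantified by BacTiter-Glo.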
CCT chaperon mod = cytosolic chaperonin activity modulation | AID 651819 | activity change, % (no concentration beside the values), hits read low | 360,000 compounds, 0.3% hits | purified chaperonin ATPase assay, HTRF ADP detection, 30 min; in the data active = activity change below about -30%; note: % is set by controls: 0 for no effect and ±100 for the full control effect
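ATPase activity: ADP formed was measured by HTRF Transcreener (665/615 nm ratio) after 30 min at 37 deg C with 10 uM ATP. Compounds screened at one 76 uM concentration against 40 or 20 nM TRiC in Tris pH 7.4/KCl/MgCl2/DTT buffer.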
Mito fusion yeast = blocks mitochondrial division or promotes mitochondrial fusion | Potency, µM (titrated, usually from 46.1 µM), for the others: at the top dose growth rescue (activation), hits mostly activators | S. cerevisiae fusion-defective mutant growth rescue, CellTiterGlo 48 h | 320,000 compounds, 0.23% hits; note: potency is the fitted concentration of half-maximal effect; % of control where 0% means no effect; nearly all actives have a fitted effect of over 45% in size
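Luminescent cell viability in 1536-well qHTS format served as the measure of rescued growth in ts fusion-mutant S. cerevisiae cultured on non-fermentable YPEG for 48 hours at 37C.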
Anesthetic bind = candidate novel general anesthetic via apoferritin binding | P02791 | apoferritin/1-aminoanthracene competitive binding, fluorescence | Potency, µM (titrated, usually from 77.5 µM), without a hit: at the highest dose activity change, negative = displacement, usual class: inhibitors | 350,000 compounds, 0.074% hits | AID 485281; note: potency is the fitted concentration of half-maximal effect; % is set by controls: 0 for no effect and ±100 for the full control effect; nearly all actives have a fitted effect of over 20% in size
Target sequence (P02791 2-175 limits assumed): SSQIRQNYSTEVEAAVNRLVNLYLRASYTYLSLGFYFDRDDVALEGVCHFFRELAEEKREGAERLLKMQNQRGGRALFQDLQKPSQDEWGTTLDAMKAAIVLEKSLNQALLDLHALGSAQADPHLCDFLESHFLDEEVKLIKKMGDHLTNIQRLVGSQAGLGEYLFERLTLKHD
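Read-out: endpoint 1-AMA fluorescence, excitation 380 nm and emission 535 nm, after compounds sit 10 min at room temperature with 10 uM horse-spleen apoferritin in 50% saturated 1-AMA/PBS. Values come from four-parameter Hill fits.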
aSyn yeast inh = alpha-synuclein toxicity inhibition in yeast; Yeast expressing alpha-synuclein, growth rescue, BacTiter-Glo, 24 h; Potency, µM (highest dose often 46.1 µM), inactives show top-dose growth rescue (activation), actives largely listed as activators; 370,000 compounds, 0.14% hits; AID 652106; note: potency is the fitted concentration of half-maximal effect; % of control where 0% means no effect; nearly all actives have a fitted effect of over 65% in size
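Screening used galactose-induced yeast with toxic alpha-synuclein levels, exposed to compound for 24 hr at 30 deg C. Cell growth, read with BacTiter-Glo luminescence, gave the measured signal.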
* = called active by the depositor; i = inactive; ? = inconclusive; / = not tested or not shown; [ ] = remark or other dose. Sampled rows, rich in hits. Any-hit rate of the full collection: about 2.5%. Unless noted, calls come from the whole dose curve; as a rule, active = well fitted curve in the direction sought with a large enough effect; inconclusive = small, poorly fitted or top-dose-only effect, or another doubt; inactive = no such curve, though single readings can be large; an effect the other way counts as inactive or inconclusive.

SMILES	pAkt inh	TDP-43 yeast inh	CCT chaperon mod	Mito fusion yeast	Anesthetic bind	aSyn yeast inh
O=c1c2c3c(sc2nc(NCCO)n1Cc1ccco1)CCCCC3	i	-3.6%[0.397 µM]	1.8	18.3%	-12.1%	8.4%
CCOC(=O)N1CCC(N(CCN(C)C)C(=S)Nc2ccc(Oc3ccccc3)cc2)CC1	i	20.3%	0.1	-2.9%	14.2%	20µM*
COc1cc(-c2ccno2)ccc1S(=O)(=O)N1CCN(c2ccc(F)cc2)CC1	/	24.8%	/	/	?	/
COc1ccc(N2CCN(C(=O)CCc3c(C)nc4c(-c5ccccc5)c(C)nn4c3C)CC2)cc1	/	22.4µM*	/	/	-2.3%	/
CN1c2ccsc2C(O)=C(C(=S)Nc2ccccc2)S1(=O)=O	i	?	1.3	5.3%	-21.0%	12.0%
O=C(NCc1cccc2ccccc12)c1cccs1	i	12.6µM*	1.7	-6.7%	/	3.1%
O=c1cc(-c2ccc(Cl)cc2)[nH]c2ccccc12	i	7.8%	0.7	-1.0%	11.8%	-15.7%
CC1(C(=O)Nc2cccc(C#N)c2)CCN1C(=O)C/C=C/c1ccccc1 (centres undefined)	i	0.0%	-2.0	/	/	-1.0%
CCOC(=O)N1CCC(N2Cc3cccc(C(=O)Nc4ccc(CC)cc4)c3C2=O)CC1	i	25.1µM*	-1.4	10.9%	-15.1%	14.4%
O=C(OCc1ccccc1Cl)c1cc([N+](=O)[O-])ccc1N1CCOCC1	i	20µM*	-0.2	/	/	19.1%
O=C(NCC(c1cccs1)S(=O)(=O)c1cccs1)c1ccc(Cl)cc1 (centres undefined)	/	19.4%	/	/	4.7%	/
O=C(CSc1nccn(-c2cccc(F)c2)c1=O)Nc1ccc(Cl)cc1F	i	17.8µM*	-0.6	-25.5%	3.9%	-77.6%
O=c1sc2ccccc2n1CCOc1ccccc1	i	11.2µM*	0.2	9.3%	?	0.1%
c1coc(-c2nc3cc4ccccc4cc3nc2-c2ccco2)c1	/	/	/	/	/	10.8%
COC(=O)[C@@]12CCCCN1[C@H](c1ccc(-c3ccc(OC)cc3)c(OC)c1)[C@@H]1C(=O)N(C)C(=O)[C@@H]12	i	?	0.5	12.6µM*	/	14.8%
O=C(O)c1cccc(N2C(=O)CSC2=S)c1	i	?	-1.0	1.2%	3.8%	35.5µM*
O=c1c(N2CCN(c3cccc(Cl)c3)CC2)csc2ccc(Cl)cc12	/	-88.4%	/	/	?	/
Cc1cc(-c2ccc(C)c(S(=O)(=O)NCc3ccc(Br)cc3)c2)on1	i	17.8µM*	-1.3	?	12.6%	13.6%
CC(C)OC(=O)CSc1nc2cc3c(cc2cc1C#N)OCO3	-97.1%*	-6.8%	1.8	-0.4%	-1.0%	1.6%
Cc1ccc(C(=O)NC(=S)/C=C2\N(C)c3ccccc3C2(C)C)cc1	i	8.5%	0.6	11.9%	-8.0%	-27.6%
OC(c1ccc(F)cc1)c1nc(-c2cc3ccccc3o2)cs1 (centres undefined)	i	25.1µM*	1.3	/	/	?
O=C(COC(=O)c1ccc(Cl)nc1)c1ccc2c(c1)OCCO2	i	1.5%	1.8	-1.4%	-21.0%	-5.9%
O=C(COc1ccccc1C(=O)Nc1cccc(F)c1)Nc1ccc(Br)cc1	/	/	/	/	/	-1.3%
O=S1(=O)CCC(NS(=O)(=O)/C=C/c2ccccc2)C1 (centres undefined)	-113.7%*	-8.8%	0.3	-1.3%	0.5%	-0.5%
O=S(=O)(NCc1csc(-c2cccs2)n1)c1cccc(C(F)(F)F)c1	i	17.8µM*	1.3	10.8%	-1.8%	1.3%
SMILES	pAkt inh	TDP-43 yeast inh	CCT chaperon mod	Mito fusion yeast	Anesthetic bind	aSyn yeast inh
O=C(NC(=S)NCc1ccc(F)cc1)c1ccccc1	i	22.4µM*	0.9	/	-8.2%	-4.6%
CC(C)c1ccc(C(=O)CSc2n[nH]c(-c3ccncc3)n2)cc1	i	35.5µM*	-1.3	1.6%	?	14.9%
CCN(CC)C(=O)Cn1cc(C(=O)C(=O)N(C)C2CCN(C)CC2)c2ccccc21	i	7.4%	-89.6*	0.4%	-4.9%	-3.6%
CCc1nc(-c2ccccc2O)n(-c2ccccc2)n1	i	14.1µM*	-0.7	9.7%	-4.4%	-8.7%
Cc1cccc(CNC(=O)c2cccc(NC(=O)N3CCSc4ncccc43)c2)c1	/	2.5%	/	/	-1.1%	/
CCc1ccc(C(C)NC(=O)c2cc(C)oc2C)cc1 (centres undefined)	i	12.6µM*	-1.3	-5.5%	-12.1%	15.1%
COCCN(C(=O)c1ccco1)C(C(=O)NC1CCCC1)c1cccs1 (centres undefined)	-91.6%*	-9.2%	-1.8	-5.6%	4.0%	0.4%
CC(=O)Nc1ccn(C2OC(C(COC(C)=O)NC(=O)C(COCc3ccccc3)NC(=O)OC(C)(C)C)C(OC(C)=O)C2OC(C)=O)c(=O)n1 (centres undefined)	/	/	/	/	-6.3%	/
O=C(CCc1nnc2n(Cc3ccc(F)cc3)c(=O)c3ccccc3n12)N1CCN(c2ccccn2)CC1	i	-1.9%	0.0	12.6µM*	-10.8%	-0.6%
Clc1cccc(CNc2ccn3nc(-c4ccccc4)cc3n2)c1	i	12.6µM*	0.2	/	/	?
OC[C@H]1NC[C@H](O)[C@@H](O)[C@@H]1O	/	/	/	/	9.8%	/
COc1ccccc1-c1cc(C(F)(F)F)nc(S(=O)(=O)CCCC(=O)Nc2cccnc2Cl)n1	i	12.6µM*	2.0	10.1%	-21.2%	-0.1%
Clc1ccc(SCCn2cncn2)cc1	i	5.0%	0.9	-0.5%	-10.1%	-12.1%
O=C(O)c1cc2nc3c(c(C(F)(F)F)n2n1)CCc1ccccc1-3	-113.8%*	6.0%	0.8	0.8%	-3.0%	15.6%
COc1ccc(C(CNC(=O)c2cccc(S(=O)(=O)Nc3ccccc3OC)c2)N2CCCC2)cc1 (centres undefined)	i	14.2%	-50.9*	-9.9%	/	-2.7%
O=C(/C=C\c1ccccc1OC(=O)c1ccccc1F)c1cc2ccccc2o1	i	12.6µM*	0.9	6.3%	?	17.1%
COc1cccc(CNC(=O)c2c(C)nn(-c3ccc(F)cc3)c2-n2cccc2)c1	/	?	/	/	5.4%	1.3%
COc1ccc(C(=O)OCc2cc(=O)n3c(C)csc3n2)cc1F	i	14.7%	1.2	?	/	6.8%
CCn1ncc([N+](=O)[O-])c1C(=O)Nc1ccc(C(=O)N2CCCCC2)cc1	i	-0.8%	-0.9	8.7%	2.8%	2.1%
CCOc1ccccc1NC(=O)C1C(c2ccccc2)C1(Cl)Cl (centres undefined)	i	?	0.7	/	/	0.8%
CC1CN(C(=O)/C=C/c2ccc([N+](=O)[O-])s2)CC(C)O1 (centres undefined)	i	-5.8%[9.22 µM]	-0.1	-2.4%	-20.7%	3.2%
CCOC(=O)C(=CNc1ccc(C)cc1C)C(=O)OCC	i	?	-0.7	6.3%	3.7%	-4.5%
